The record followed here is PubChem BioAssay (Tox21).

Each structure is given as a SMILES string. Inconclusive results are not listed. Values without a mark were called inactive. Calls of active or inactive are those of the source. Calls follow the shape of the full dose curve.
% is scaled to controls: 0 for no effect and ±100 for the full control effect.

The assay can be described thus: qHTS assay to identify small molecule agonists or antagonists of the thyroid stimulating hormone receptor (TSHR) signaling pathway - wild type cell line counter screen (AID 1259384). Conditions: HEK293 wild type, cAMP HTRF counter-screen, stronger effect = higher value; series mostly up to 92.4 µM. The source says: U.S. Tox21 Program National Center for Advancing Translational Sciences [NCATS] NIH Chemical Genomics Center [NCGC] U.S. Environmental Protection Agency [EPA] National Institutes of Environmental Health Sciences [NIEHS] National Toxicology Program [NTP] U.S. Food and Drug Administration [FDA] Tox21 Assay Overview: TSHR is the receptor for thyrotropin (thyroid stimulating hormone or TSH), a member of the glycoprotein hormone family. TSH is released by the anterior pituitary gland and is the main regulator of thyroid gland growth and development. Upon binding circulating thyrotropin, a G-protein signal cascade activates adenylyl cyclase and […] cAMP concentration is increased. cAMP is a key second messenger involved extensively in cellular signal transduction pathways associated with the majority of G-protein coupled receptors (GPCRs). The activation of these GPCRs by neurotransmitters, lipids, nucleotides, peptides and hormones results in the activation or the inhibition of plasma membrane-bound adenylate cyclase through heterotrimeric G-proteins. A cell-based TSHR-Hek293 assay can be used to identify TSHR agonists. To eliminate the false positive compounds identified from screening a cell-based TSHR-Hek293 cell line, cAMP assay in a wild type Hek293 cells was used as a counter screening.
Tox21 Assay Protocol Summary: Hek293 cells (wild type) were dispensed at 800 cells/4 uL/well in 1536-well white plates using a Multidrop dispenser. After the assay plates were incubated at a 37 C/5% CO2 incubator for 18 hrs, 23 nL of compounds dissolved in DMSO, positive controls or DMSO only was transferred to the assay plate by a pin tool, followed by 1 ul medium containing Ro20-1724. After 30 min of incubation at room temperature, 2.5 ul/well of cAMP-d2 and 2.5 ul/well of anti-cAMP-cryptate were added respectively into the assay plates using a Flying Reagent Dispenser. The plates were incubated at room temperature for 1 hr. The fluorescence intensity in the plates was measured using an Envision plate reader. Each test compound was measured at 15 concentrations and in triplicates.
A general note: In qHTS, concentration-response curves come from the screen itself.
`C1CSCCS1`: the call was inactive.
As to `CCOc1ccc(NC(N)=O)cc1`, the molecule was classed as inactive.
On the same count and under the same terms, the same measure for `CCCCC1CCC(=O)O1` (stereo not given): “inactive”; for `Cc1ccsc1C(=CCCN1CCC[C@@H](C(=O)O)C1)c1sccc1C`: “inactive”; for `O=c1[nH]cnc2c1ncn2[C@@H]1O[C@H](CO)[C@@H](O)[C@H]1O`: “inactive”.
On to `C1CCOC1`, for which the molecule was classed as inactive.
Turning to `CCCNC(C)(C)COC(=O)c1ccccc1`, the outcome was inactive.
As to `Cc1cn([C@@H]2O[C@H](CO)[C@@H](O)[C@@H]2F)c(=O)[nH]c1=O`, the result was inactive.
For the molecule `CC1=CC(=O)CC(C)(C)C1=O`, the molecule was classed as inactive.
Turning to `N#Cc1ccc(C(c2ccc(C#N)cc2)n2cncn2)cc1`, the molecule was classed as inactive.
As for `CN(C)CC[C@@H](c1ccc(Cl)cc1)c1ccccn1`, the result was inactive.
On to `COc1ccc(Nc2ccc(OC)cc2)cc1`, for which the call was inactive.
With `NC(Cc1ccc(F)cc1)C(=O)O` (stereo not given), the cAMP activity change is -1.15% [at 8.39 µM].
With `C=CCc1cc(OC)c(O)c(C(=O)NCCO)c1`, the outcome was inactive.
As to `CCOC(=O)[C@H](CCc1ccccc1)N[C@@H](C)C(=O)N1Cc2cc(OC)c(OC)cc2C[C@H]1C(=O)O`, the molecule was classed as inactive.
With `Cc1cccc(C)c1NC(=O)CN1CCCCCC1`, the result was inactive.
For `CCOC(=O)COc1ccc2c(c1)CC(NCC(O)c1cccc(Cl)c1)CC2` (stereo not given), the outcome was inactive.
For `O=C1C=CC(=O)O1`, the molecule was classed as inactive.
`C=CC1CO1` (stereo not given): the outcome was inactive.
With `CN(CC1(C)CCCO1)S(=O)(=O)c1ccc(Cl)c(S(N)(=O)=O)c1` (stereo not given), the molecule was classed as inactive.
As to `CCCCC(CC)COC(=O)COc1cc(Cl)c(Cl)cc1Cl` (stereo not given), the result was inactive.
On the same count and under the same terms, the same measure for `O=C1CCN(c2ccccc2)N1`: “inactive”; for `CCOC(=O)C(Br)c1ccccc1` (stereo not given): “inactive”.
For the molecule `C[C@@H](N)C(=O)O`, the call was inactive.
Consider `CCOc1ccc2nc(N)sc2c1`, for which the molecule was classed as inactive.
For the molecule `CCCCNC(=S)NCCCC`, the molecule was called inactive.
On the same count and under the same terms, the same measure for `O=C(CCCl)NCc1ccccc1`: “inactive”; for `CCCCCCC`: “inactive”; for `CC/C=C\CCOC(=O)CCCCC`: “inactive”.
For `O=c1[nH]c(=O)n([C@H]2C[C@H](O)[C@@H](CO)O2)cc1C(F)(F)F`, the call was inactive.
Regarding `Nc1ccc2ccccc2c1S(=O)(=O)O`, the call was inactive.
Turning to `CC/C=C\CCOC(=O)C(C)C`, the molecule was called inactive.
Take `CCCCCCCCc1ccc(S(=O)(=O)O)cc1`: the result was inactive.
Still for that read-out and setting: the same measure for `O=C1CCCc2ccccc21`: “inactive”; for `CCCCCOc1ccc(C2SC(=O)NC2=O)cc1OCC` (stereo not given): “inactive”.
On the same count and under the same terms, as for `CCCCNCCCC`, the entry is “inactive”.
Regarding `O=C1Nc2ccc([N+](=O)[O-])cc2C1=O`, the outcome was inactive.
Consider `NC/C=C/C(=O)O`, for which the molecule was called inactive.
As for `CN(C)Cc1ccccc1`, the molecule was classed as inactive.
Regarding `CCCCOc1cc(C(=O)NCCN(CC)CC)c2ccccc2n1`, the call was inactive.
